From PubChem BioAssay come the findings set out here.

Experiment [1] is described as follows: reducers of endogenous Her2 protein level, primary screen, SKBR3 breast tumor cells, AlphaScreen, ATP viability (AID 461;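 active = Her2 level under about 52% in both replicate screens, with viability over 70% of control, limit read from the data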;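 for Her2 level: lower value means less Her2 protein in the cells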;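 for viability: percent of carrier control wells set as 100% viability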). The following applies: 18-24 h, measured here: SKBR3 viability, ATP luminescence, at 10 µM.
Experiment [2] concerns the target Receptor tyrosine-protein kinase erbB-2 (Homo sapiens) (UniProt P04626). The experiment is described as above. The following applies: 18-24 h, at 10 µM, stronger effect = lower value.
Experiment [3] can be described thus: SK-BR-3 cell growth inhibitors, pilot screen, 24 h, human (AID 572;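 active = viability at or below 10% of carrier control in both of two separate runs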;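 note: compound exposure lasted between 18 and 24 h rather than exactly 24 h; 100% = carrier-treated control wells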). The following applies: SK-BR-3 viability, CellTiter-Glo luminescence, at 10 µM, stronger effect = lower value.
Experiment [4] can be described thus: HUVEC growth inhibition – cell-based, human, primary screen (AID 575;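 active = viability at or below 30% in both replicate assays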;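 note: 100% = median of untreated cell wells with 0.1% DMSO on each plate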). The note with it: HUVEC proliferation, CellTiter-Glo luminescence, 72 h; at 10 µM; stronger effect = lower value.
Experiment [5] in a line: growth inhibitors of H69AR lung tumor, primary screen, human, duplicate replicates (AID 580;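 active = viability at or under a set limit in both replicates, limit being median viability minus 3 SD, cut at about 48% in these data, passing the limit was not always enough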;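 note: 100% = mean luminescence of untreated wells and 0% = no signal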). The note with it: H69AR lung tumor cells viability, ATP luminescence, 72 h; at 10 µM; stronger effect = lower value.
Experiment [6] can be described thus: reversal of MRP1-mediated doxorubicin resistance, pilot screen, H69AR cells, doxorubicin co-treatment (AID 601;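 active = viability loss from added drug above about 55%, and viability with drug at most 40%, in both replicates, limit read from the data, passing the limit was not always enough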). The following applies: CellTiter-Glo, 72 h, at 10 µM; for differential viability (reversal): stronger effect = higher value.
The nature of experiment [7]: 384-well plate pilot, post-Golgi transport modulator project, inhibition of yeast transport mutant growth (AID 636; in the data active = inhibition above about 31%). The following applies: absorbance 615 nm, about 18 h, stronger effect = higher value.
Experiment [8] is described as follows: growth suppression of yeast trafficking mutant, preliminary HTS, modulators of trafficking downstream of Golgi apparatus project, 1536-format plate, OD 615 nm (AID 637; in the data active = inhibition above about 30%). The note with it: yeast transport mutant growth, absorbance 615 nm, 18 h; stronger effect = higher value.
The nature of experiment [9]: OD615 S. cerevisiae growth inhibition, permissive medium, pilot counter-assay, permissive growth control for S. cerevisiae lifespan shortening project (AID 705;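 active = growth inhibition above 25% in both replicates, a cutoff set 3 SD above the mean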). The note with it: OD615, 24 h, at 10 µM, stronger effect = higher value.
Experiment [10] in a line: Restrictive medium S. cerevisiae growth inhibition, OD615, pilot screen of yeast lifespan reduction project, restrictive growth control (AID 706;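 active = growth inhibition above a set limit, 3 SD over mean compound inhibition, in both replicates, cut at about 43% in these data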;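 note: modified DeaD lifespan yeast strain shifted to restrictive glucose medium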). The note with it: OD615, 48 h, at 10 µM, stronger effect = higher value.
Experiment [11] in a line: viability gain of MRP-1-high H69AR cells under doxorubicin, pilot screen, MRP-1 activator project, CellTiter-Glo, duplicate (AID 807;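 active = viability increase at or above a cutoff of the median across tested compounds plus 3 SD, cut at about 8.5% in these data, passing the limit was not always enough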;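 note: compound pretreatment 18-22 h then 72 h combined with doxorubicin; 0% = doxorubicin alone and 100% = vehicle without doxorubicin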). The following applies: H69AR viability with doxorubicin, CellTiter-Glo luminescence; at 10 µM; stronger effect = higher value.
Experiment [12] is described as follows: growth suppression of beta-catenin knockout HCT116, pilot screen, human colon tumor cells (AID 823).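 Note: 0% = wells killed by 20 µM Hyamine and 100% = untreated DMSO cell wells.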 The following applies: CellTiter-Glo, 60 h, at 10 µM, stronger effect = lower value.
Experiment [13] is described as follows: growth suppression of PTEN-deleted HCT116, pilot screen, cell-based, HCT116 clonal line, CellTiter-Glo (AID 824;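 active = viability at or below 27.92% in each of two runs, the all-compound median minus 4 SD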;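 note: 0% = 20 µM Hyamine control and 100% = vehicle cell control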). The note with it: 60 h, at 10 µM, stronger effect = lower value.
Experiment [14] is described as follows: inhibitors of the yeast RAM network, pilot screen, dse1pr::URA3 reporter, 5-FOA selection (AID 869;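 active = inhibition over a set limit, the all-compound mean plus 3 SD, in both replicate runs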;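 note: 0% = DMSO wells with no growth and 100% = 10 µM 1-NA-PP1 with full growth; RAM network block rescues cells from 5-FOA so hits raise OD615 growth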). The following applies: S. cerevisiae dse1pr::URA3 5-FOA growth, OD615, 2 d; at 10 µM; stronger effect = higher value; strain carries analog-sensitive mutant Cbk1 kinase.
The nature of experiment [15]: RAM signaling pathway blockade in yeast – S. cerevisiae, Pdr1DBD-CYC8 efflux-inhibited sensitized strain, primary screen (AID 1298;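 active = RAM network inhibition above 8.4% in each of two replicates, 3 SD over the compound average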;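 note: 0% = DMSO untreated cells without growth and 100% = 10 µM 1-NA-PP1 full growth; higher means more yeast growth rescued from 5-FOA killing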). The note with it: S. cerevisiae cbk1-as DSE1-URA3 strain, 5-FOA growth OD615, 2 d; at 50 µM; stronger effect = higher value.
The mark [16] stands for this setting: H69AR cells + 2 uM doxorubicin, measured here: viability with 2 uM doxorubicin, stronger effect = lower value.
The mark [17] stands for this setting: H69AR cells, compound alone cytotoxicity.

Inconclusive results are not listed. Active and inactive are the calls of the source.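 Rule for the calls, unless noted: active = cell viability at or below a set limit in both duplicate runs, the limit being the all-compound median minus 4 SD (cut at about 23% in these data, passing the limit was not always enough); inconclusive = no clear call, values can overlap the other calls; inactive = the rest.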

Sequence of Receptor tyrosine-protein kinase erbB-2 (Homo sapiens) (P04626 whole entry, looked up): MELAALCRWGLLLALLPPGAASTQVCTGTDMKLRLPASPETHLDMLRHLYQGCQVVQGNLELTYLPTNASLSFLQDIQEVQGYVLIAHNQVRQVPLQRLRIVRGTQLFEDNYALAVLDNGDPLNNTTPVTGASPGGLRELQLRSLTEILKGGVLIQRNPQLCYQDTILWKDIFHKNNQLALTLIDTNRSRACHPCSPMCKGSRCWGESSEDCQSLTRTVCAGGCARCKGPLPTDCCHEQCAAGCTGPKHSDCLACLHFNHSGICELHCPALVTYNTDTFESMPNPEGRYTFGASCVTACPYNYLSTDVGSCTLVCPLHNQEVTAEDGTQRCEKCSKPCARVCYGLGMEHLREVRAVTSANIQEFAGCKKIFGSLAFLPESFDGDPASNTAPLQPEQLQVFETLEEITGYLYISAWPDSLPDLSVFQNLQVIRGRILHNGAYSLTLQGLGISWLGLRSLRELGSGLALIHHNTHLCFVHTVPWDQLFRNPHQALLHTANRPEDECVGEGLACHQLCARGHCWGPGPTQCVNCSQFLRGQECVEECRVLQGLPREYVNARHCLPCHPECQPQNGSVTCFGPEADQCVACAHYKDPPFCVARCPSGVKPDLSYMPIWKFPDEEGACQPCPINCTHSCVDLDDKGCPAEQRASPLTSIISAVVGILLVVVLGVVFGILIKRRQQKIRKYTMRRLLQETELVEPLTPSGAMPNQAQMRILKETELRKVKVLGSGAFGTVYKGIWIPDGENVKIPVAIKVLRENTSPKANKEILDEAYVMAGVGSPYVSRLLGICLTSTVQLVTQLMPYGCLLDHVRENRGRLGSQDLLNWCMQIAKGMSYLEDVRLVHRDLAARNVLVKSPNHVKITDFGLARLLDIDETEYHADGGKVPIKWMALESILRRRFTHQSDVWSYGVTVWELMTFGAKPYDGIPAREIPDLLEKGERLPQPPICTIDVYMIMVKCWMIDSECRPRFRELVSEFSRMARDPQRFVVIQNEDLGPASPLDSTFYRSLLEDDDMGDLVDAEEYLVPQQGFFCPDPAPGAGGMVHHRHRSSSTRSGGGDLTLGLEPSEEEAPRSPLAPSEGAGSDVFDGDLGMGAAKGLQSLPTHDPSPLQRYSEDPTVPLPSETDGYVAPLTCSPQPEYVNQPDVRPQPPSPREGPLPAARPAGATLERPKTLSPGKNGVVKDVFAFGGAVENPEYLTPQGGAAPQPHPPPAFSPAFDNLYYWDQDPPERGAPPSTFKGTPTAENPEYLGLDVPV

Consider `CCOC(=O)N1CCN(Cc2nc3c(c(=O)n(C)c(=O)n3C)n2Cc2ccccc2)CC1`, for which the viability is 104% in experiment [1]; 104% (inactive) in experiment [3]; 96.3% (inactive) in experiment [4]; 89.1% (inactive) in [5]; 78.7% in experiment [6] (setting [16]); 89.1% in [6] (setting [17]). The viability was 97.3% (inactive) in [12] and 98% (inactive) in [13]. Further, the Her2 level in experiment [2] was 106% (inactive). Also, the differential viability (reversal) in [6] (H69AR cells + 2 uM doxorubicin) is 10.5% (inactive). In addition, the inhibition in experiment [7] is -2.13% (inactive); in experiment [8], 2.62% (inactive); in experiment [14] it was 0.61% (inactive). The growth inhibition is -8.18% (inactive) in [9] and -4.35% (inactive) in experiment [10]. Moreover, the viability increase in experiment [11] is -4.1% (inactive). The RAM network inhibition in [15] was 4.53% (inactive).
In the case of `Cc1noc(/C=C/N(C)C)c1S(=O)(=O)N1CCCC(C(=O)N2CCc3ccccc32)C1` (stereo not given), the viability in experiment [1] was 104%; in experiment [3], 104% (inactive); in experiment [4], 86.3% (inactive); in experiment [5], 89.2% (inactive); in experiment [6] (setting [16]), 94.7%; in experiment [6] (setting [17]), 89.2%. For the same molecule, the viability in experiment [12] was 103% (inactive); in experiment [13], 109% (inactive). For the same molecule, the Her2 level in experiment [2] is 99% (inactive). In addition, the differential viability (reversal) in [6] (H69AR cells + 2 uM doxorubicin) was -5.5% (inactive). Besides, the results for the inhibition in experiment [7], in experiment [8] and in experiment [14] were -5.2% (inactive), -0.33% (inactive) and 1.35% (inactive), respectively. For the same molecule, the growth inhibition in [9] was 5.67% (inactive); in [10] it was -0.63% (inactive). The viability increase in [11] is -0.98% (inactive). In addition, in experiment [15], the RAM network inhibition is 4.08% (inactive).
As to `Cc1cccc(-n2ncc3c(NCc4cccnc4)ncnc32)c1`, the viability in experiment [1] is 95.5%; in [3], 95.5% (inactive); in experiment [4], 99.3% (inactive); in [5], 88% (inactive); in experiment [6] (setting [16]), 91.2%; in experiment [6] (setting [17]), 88%. Further, the viability in experiment [12] is 89.4% (inactive); in experiment [13], 87.5% (inactive). Moreover, in [2], the Her2 level is 93% (inactive). In [6] (H69AR cells + 2 uM doxorubicin), the differential viability (reversal) is -3.23% (inactive). The results for the inhibition in experiment [7], in experiment [8] and in experiment [14] were -4.8% (inactive), 0.5% (inactive) and 2.54% (inactive), respectively. For the same molecule, the growth inhibition in [9] is -8.17% (inactive); in [10] it was -8.12% (inactive). In addition, the viability increase in [11] was -0.52% (inactive). Besides, the RAM network inhibition in [15] was 2.13% (inactive).
For the molecule `CC(C)Cc1nnc(NS(=O)(=O)c2ccc(Cl)cc2)s1`, the viability in experiment [1] was 91.5%; in [3], 91.5% (inactive); in experiment [4], 90.1% (inactive); in [5], 90% (inactive); in experiment [6] (setting [16]) it was 94.7%; in experiment [6] (setting [17]) it was 90%. Besides, the viability is 99.2% (inactive) in experiment [12] and 96.7% (inactive) in experiment [13]. For the same molecule, the Her2 level in experiment [2] was 98% (inactive). Also, the differential viability (reversal) in experiment [6] (H69AR cells + 2 uM doxorubicin) was -4.72% (inactive). For the same molecule, the figures for the inhibition in [7], in experiment [8] and in [14] were -4.53% (inactive), -0.5% (inactive) and 1.43% (inactive), respectively. Moreover, the growth inhibition in experiment [9] was -22.6% (inactive); in [10] it was 3.6% (inactive). Also, the viability increase in experiment [11] was 2.68% (inactive). Also, the RAM network inhibition in experiment [15] is 4.53% (inactive).
For `O=C(NCCSc1c[nH]c2ccccc12)c1ccc(Br)o1`, the viability was 104% in [1]; 104% (inactive) in experiment [3]; 47.8% (inactive) in experiment [4]; 54.6% (inactive) in [5]; 75.8% in experiment [6] (setting [16]); 54.6% in experiment [6] (setting [17]). In addition, the values for the viability in experiment [12] and in experiment [13] were 106% (inactive) and 93.6% (inactive), respectively. Besides, in [2], the Her2 level is 94.5% (inactive). For the same molecule, the differential viability (reversal) in [6] (H69AR cells + 2 uM doxorubicin) is -21.1% (inactive). For the same molecule, the values for the inhibition in [7], in [8] and in [14] were -2.93% (inactive), 1.17% (inactive) and 1.83% (inactive), respectively. Moreover, the growth inhibition in experiment [9] is -10.7% (inactive); in [10], -12.6% (inactive). For the same molecule, the viability increase in experiment [11] was -3.97% (inactive). Also, the RAM network inhibition in experiment [15] is 3.28% (inactive).
